Drawing on PubChem BioAssay, this text covers composite z-score and z-score for five compounds.

Each structure is given as a SMILES string. Calls of active or inactive are those of the source. Unless noted, how the calls were made is not given here.

Experiment [1] in a line: compounds binding Alexa647 anti-His antibody – biochemical, small-molecule microarray, 635 nm fluorescence, artefact control for SMM control protein annotation, primary screen (AID 1128).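 Further: score merges feature fluorescence with signal-to-noise for each printed compound spot.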 The following applies: higher = more signal.
Experiment [2] concerns Human papillomavirus type 1a E7 protein (residues 1-88). In words: HPV1a E7 small-molecule binders, primary screen, biochemical, small-molecule microarray, residues 1-88, 635 nm (AID 1129). Particulars: small-molecule microarray binding, fluorescence 635 nm; higher = more signal.
Experiment [3] addresses Focal adhesion kinase 1 (Homo sapiens) (UniProt Q05397). Kind of experiment: PTK2 protein binding on printed compound slides – biochemical, small-molecule microarray, 635/667 nm fluorescence, BSA, DTT, primary screen (AID 1130).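 Further: composite of spot emission at 667 nm and signal to noise over triplicate slides.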 The following applies: 635 nm fluorescence, higher = more signal.
For experiment [4], the system named is Fibrinogen (Alexa647-labelled). Kind of experiment: Alexa647-fibrinogen binding to printed small molecules – biochemical, small-molecule microarray, 635/667 nm fluorescence, artefact control for SMM control-protein annotation, profiling panel (AID 1131).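 Further: z-score merges 667 nm fluorescence with per-spot signal-to-noise over triplicate slides.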 The following applies: fibrinogen-A647 binding fluorescence, higher = more signal.
Experiment [5] addresses Follistatin (Homo sapiens) (UniProt P19883). Kind of experiment: FST protein binding to printed compounds – biochemical, small-molecule microarray, 635/667 nm fluorescence, primary screen (AID 1132). The following applies: 635 nm fluorescence, higher = more signal.
For experiment [6], the target named is Fibroblast growth factor 2 (Homo sapiens) (UniProt P09038). Kind of experiment: basic fibroblast growth factor binding to printed compounds – biochemical, small-molecule microarray, 635/667 nm fluorescence, primary screen (AID 1133). Particulars: FGF2, fluorescence 635/667, higher = more signal.
Experiment [7] in a line: JC-1 mitochondrial potential readout, lung cancer cells – cell-based, A549, JC-1 fluorescence, basal, 24 h, 100 nL, profiling panel (AID 1138).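 Further: A549 lung adenocarcinoma cells under basal conditions with no added stimulus; test concentration not given here.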 Particulars: higher = more signal.
For experiment [8], the system named is Lefty1. Kind of experiment: Lefty1 protein binding to printed compounds – biochemical, small-molecule microarray, 635/667 nm fluorescence, primary screen (AID 1139). Particulars: fluorescence 635/667, higher = more signal.
Experiment [9] has as its system wheat germ agglutinin (Triticum aestivum), Alexa647-labelled. In words: Alexa647-WGA lectin binding to printed small molecules – biochemical, small-molecule microarray, 635/667 nm fluorescence, artefact control for SMM control-protein annotation, profiling panel (AID 1140).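 Further: score merges 667 nm feature emission with signal to noise over triplicate slides.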 Particulars: WGA-A647 binding, 635 nm fluorescence, higher = more signal.
The target in experiment [10] is Luciferin 4-monooxygenase (Photinus pyralis) (UniProt P08659). In words: inhibition of purified Photinus pyralis luciferase – biochemical, luminescence, purified enzyme, 2006 set, primary screen (AID 1141).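 Further: cell-free assay with purified firefly luciferase at 100 ng per well in PBS; test concentration not given here.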 The following applies: purified firefly luciferase, SteadyGlo luminescence, 30 min; higher = more signal, called active from +8 up or from −8 down.
The subject of experiment [11] is Wnt5a (protein binding on small-molecule microarray). Kind of experiment: small molecules binding Wnt5a protein – biophysical, small-molecule microarray, 635/667 nm fluorescence, primary screen (AID 1142).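 Further: fluorescence read at 667 nm with signal to noise per printed feature.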 The following applies: 635 nm fluorescence, higher = more signal.
Experiment [12] can be described thus: ATP-based viability of Huh7 replicon cells – cell-based, CellTiter-Glo luminescence, basal, 48 h, cytotoxicity control for HCV replication inhibitor project, primary screen (AID 1143).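 Further: Huh7 hepatoma cells carrying a hepatitis C replication reporter with no stimulus; test concentration not given here.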 The following applies: higher = more signal, called active from +8 up or from −8 down.
A short description of experiment [13]: Pseudomonas biofilm growth suppression – PAO1 strain, BacTiter-Glo luminescence, LB-PBS, primary screen (AID 1144). Particulars: P. aeruginosa PAO1 biofilm, 12 h, higher = more signal.
Experiment [14] in a line: basal CRE-LacZ reporter activity in PC12 – cell-based, unstimulated, primary screen (AID 1145). The following applies: no forskolin, luminescence, 4.5 h, higher = more signal, called active from +8 up or from −8 down.
Experiment [15] is described as follows: forskolin-driven CRE-LacZ activity in PC12 – cell-based, CRE-LacZ reporter, forskolin-stimulated, primary screen (AID 1146).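 Further: PC12 cells with 6xCRE LacZ reporter stimulated by forskolin 10 µM; beta-galactosidase reporter signal reflecting CREB driven transcription.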 Particulars: luminescence, 4.5 h, higher = more signal, called active from +8 up or from −8 down.
Experiment [16] concerns the target Streptavidin (Streptomyces avidinii) (UniProt P22629). Kind of experiment: compounds binding control protein streptavidin – biophysical, small-molecule microarray, 635/667 nm fluorescence, artefact control for SMM compound annotation, primary screen (AID 1147).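 Further: signal reflects streptavidin binding to arrayed compounds as a control protein.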 Particulars: higher = more signal.
A short description of experiment [17]: probe aInhba binding on compound microarray – biochemical, small-molecule microarray, 635/667 nm fluorescence, primary screen (AID 1148).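 Further: score merges 667nm spot fluorescence with signal-to-noise for antibody binding to printed compounds.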 The following applies: higher = more signal.
The target of experiment [18] is Torsin-1A (Homo sapiens) (UniProt O14656). Kind of experiment: TOR1A wild-type binding on microarray – cell lysate, small-molecule microarray, lysate, 635/667 nm, primary screen (AID 1149). The following applies: COS7 hTOR1A-WT lysate, 635 nm fluorescence, higher = more signal.
Experiment [19] shares this target. Kind of experiment: torsin A mutant lysate binding on microarrays – cell lysate, small-molecule microarray, COS7 lysate, 635/667 nm fluorescence, primary screen (AID 1150).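 Further: score pools 667 nm emission and signal to noise measuring lysate protein binding.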 The following applies: COS7 hTOR1A mutant lysate, 635 nm fluorescence, higher = more signal.
Experiment [20] has as its system Sonic hedgehog protein (Shh). In words: Sonic hedgehog microarray binding compounds – biochemical, small-molecule microarray, 635/667 nm fluorescence, primary screen (AID 1151).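 Further: Shh protein binding to compounds spotted on small-molecule microarray slides; score combines spot fluorescence intensity with signal-to-noise across triplicate slides.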 Particulars: 635 nm fluorescence, higher = more signal.

Follistatin (Homo sapiens), sequence (P19883 whole entry, looked up): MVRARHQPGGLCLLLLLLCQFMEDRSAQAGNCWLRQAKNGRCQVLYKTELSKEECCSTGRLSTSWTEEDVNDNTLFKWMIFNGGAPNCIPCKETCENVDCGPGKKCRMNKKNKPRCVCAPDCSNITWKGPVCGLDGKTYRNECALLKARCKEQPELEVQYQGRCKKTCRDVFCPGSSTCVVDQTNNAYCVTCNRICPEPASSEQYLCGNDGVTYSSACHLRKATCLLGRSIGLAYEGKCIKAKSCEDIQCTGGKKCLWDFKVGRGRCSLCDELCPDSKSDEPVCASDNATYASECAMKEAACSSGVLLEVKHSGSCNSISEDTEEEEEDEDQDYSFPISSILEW
Fibroblast growth factor 2 (Homo sapiens), sequence (P09038 whole entry, looked up): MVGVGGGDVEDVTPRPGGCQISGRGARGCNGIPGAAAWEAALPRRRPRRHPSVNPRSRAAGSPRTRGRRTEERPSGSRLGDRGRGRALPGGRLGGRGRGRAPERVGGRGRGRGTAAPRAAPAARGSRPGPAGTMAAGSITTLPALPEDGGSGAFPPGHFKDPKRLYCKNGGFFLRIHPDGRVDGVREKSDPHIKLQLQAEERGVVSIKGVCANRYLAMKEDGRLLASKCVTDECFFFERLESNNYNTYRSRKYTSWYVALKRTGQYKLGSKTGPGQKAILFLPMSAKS
Luciferin 4-monooxygenase (Photinus pyralis), sequence (P08659 whole entry, looked up): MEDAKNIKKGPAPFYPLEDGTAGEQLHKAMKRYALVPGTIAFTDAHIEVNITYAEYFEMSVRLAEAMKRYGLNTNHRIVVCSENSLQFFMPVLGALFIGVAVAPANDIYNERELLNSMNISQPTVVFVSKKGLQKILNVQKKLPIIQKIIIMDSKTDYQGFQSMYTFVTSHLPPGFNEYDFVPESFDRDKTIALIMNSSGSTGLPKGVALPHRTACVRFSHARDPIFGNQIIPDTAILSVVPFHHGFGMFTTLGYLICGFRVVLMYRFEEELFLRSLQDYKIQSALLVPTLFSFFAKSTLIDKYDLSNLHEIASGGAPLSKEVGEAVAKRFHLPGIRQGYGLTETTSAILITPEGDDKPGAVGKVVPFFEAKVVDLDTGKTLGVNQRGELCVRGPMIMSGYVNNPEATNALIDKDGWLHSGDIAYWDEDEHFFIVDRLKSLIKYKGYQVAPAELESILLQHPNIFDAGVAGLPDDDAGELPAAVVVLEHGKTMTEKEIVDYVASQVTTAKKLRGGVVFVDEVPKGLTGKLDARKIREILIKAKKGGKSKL
Streptavidin (Streptomyces avidinii), sequence (P22629 whole entry, looked up): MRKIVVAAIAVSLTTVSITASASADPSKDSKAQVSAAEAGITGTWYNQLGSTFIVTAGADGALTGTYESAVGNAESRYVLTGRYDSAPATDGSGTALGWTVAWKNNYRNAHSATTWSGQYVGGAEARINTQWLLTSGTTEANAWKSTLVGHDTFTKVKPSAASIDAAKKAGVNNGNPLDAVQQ
Torsin-1A (Homo sapiens), sequence (O14656 whole entry, looked up): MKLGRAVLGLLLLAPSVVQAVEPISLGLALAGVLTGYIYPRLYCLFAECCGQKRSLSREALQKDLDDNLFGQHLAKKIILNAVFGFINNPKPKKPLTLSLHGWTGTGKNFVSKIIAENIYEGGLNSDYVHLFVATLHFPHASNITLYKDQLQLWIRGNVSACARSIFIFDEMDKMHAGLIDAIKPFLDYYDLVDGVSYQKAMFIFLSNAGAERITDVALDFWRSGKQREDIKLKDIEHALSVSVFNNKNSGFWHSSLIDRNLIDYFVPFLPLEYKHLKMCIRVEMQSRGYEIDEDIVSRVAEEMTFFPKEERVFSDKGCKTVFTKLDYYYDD
Focal adhesion kinase 1 (Homo sapiens), sequence (Q05397 whole entry, looked up): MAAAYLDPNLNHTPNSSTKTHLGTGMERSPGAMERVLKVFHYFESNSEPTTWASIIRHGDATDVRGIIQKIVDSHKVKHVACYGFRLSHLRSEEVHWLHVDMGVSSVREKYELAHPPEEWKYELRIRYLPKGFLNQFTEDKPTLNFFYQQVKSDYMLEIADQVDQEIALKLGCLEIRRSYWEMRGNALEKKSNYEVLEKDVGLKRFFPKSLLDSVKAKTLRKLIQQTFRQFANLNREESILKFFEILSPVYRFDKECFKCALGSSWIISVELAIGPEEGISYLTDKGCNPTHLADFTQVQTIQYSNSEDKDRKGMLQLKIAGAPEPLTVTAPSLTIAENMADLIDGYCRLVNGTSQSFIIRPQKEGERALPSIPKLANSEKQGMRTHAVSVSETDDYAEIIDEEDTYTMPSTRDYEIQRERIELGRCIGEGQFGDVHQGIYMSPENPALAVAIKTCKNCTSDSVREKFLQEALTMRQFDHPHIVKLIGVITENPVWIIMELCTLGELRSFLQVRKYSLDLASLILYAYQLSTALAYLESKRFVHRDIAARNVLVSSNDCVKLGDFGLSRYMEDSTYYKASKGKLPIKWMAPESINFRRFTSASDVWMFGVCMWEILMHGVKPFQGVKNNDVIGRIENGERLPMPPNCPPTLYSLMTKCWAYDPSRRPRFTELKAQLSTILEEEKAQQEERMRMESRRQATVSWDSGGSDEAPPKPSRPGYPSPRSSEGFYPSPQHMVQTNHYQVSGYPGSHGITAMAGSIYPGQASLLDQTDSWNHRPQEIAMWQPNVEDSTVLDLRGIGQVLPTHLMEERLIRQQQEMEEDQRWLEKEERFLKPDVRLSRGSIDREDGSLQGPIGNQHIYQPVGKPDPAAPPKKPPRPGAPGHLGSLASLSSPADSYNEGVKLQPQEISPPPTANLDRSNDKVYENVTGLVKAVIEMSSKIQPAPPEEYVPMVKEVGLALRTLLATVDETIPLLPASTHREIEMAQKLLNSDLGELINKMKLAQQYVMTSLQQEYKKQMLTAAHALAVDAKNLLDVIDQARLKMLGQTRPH

Turning to `C[N+](C)(C)CCCC[C@@H]1NC(=O)[C@H]2C[C@@H](C(=O)NCCCCCNC(=O)CS)[C@@H](c3ccc(O)cc3)N2C1=O`, the composite z-score in experiment [1] was 2.82; in [2], 0.785; in experiment [3], 0.336; in experiment [4], 0.9; in experiment [5], 1.07; in [6] it was 0.826. For the same compound, the composite z-score was 0.349 in [8]; 0.215 in [9]; 0.084 in experiment [11]; 0.354 in experiment [16]; -0.045 in experiment [17]; 0.327 in [18]. In addition, the results for the composite z-score in experiment [19] and in experiment [20] were 0.891 and 0.748, respectively. Also, the z-score is 0.455 in [7]; -1.2 (inactive) in [10]; -0.523 (inactive) in experiment [12]; -1.39 (inactive) in [13]; 0.0084 (inactive) in experiment [14]; -0.165 (inactive) in experiment [15].
In the case of `COc1cc2c(cc1O)C(C1CC1)N(Cc1ccc([N+](=O)[O-])o1)CC2` (stereo not given), the composite z-score is 0.852 in experiment [1]; 1.12 in [2]; 0.325 in experiment [3]; 0.577 in experiment [4]; 0.361 in experiment [5]; -0.0629 in [6]. Besides, the composite z-score is -0.546 in [8]; 1.06 in experiment [9]; 0.128 in experiment [11]; 1.63 in experiment [16]; 0.161 in experiment [17]; 0.322 in [18]. The composite z-score in [19] is 0.521; in [20], -0.575. Moreover, the z-score in experiment [7] was -0.184; in experiment [10] it was -0.924 (inactive); in [12], -0.148 (inactive); in experiment [13], 0.741 (inactive); in experiment [14], 0.0924 (inactive); in experiment [15], 0.786 (inactive).
Take `CN(C)CCCC[C@@H]1NC(=O)[C@@H]2C[C@H](C(=O)NCCCCCCNC(=O)CS)[C@H](c3cccc(OCCO)c3)N2C1=O`: the composite z-score in experiment [1] is 1.5; in [2], 0.0742; in experiment [3] it was 0.819; in experiment [4] it was -1.07; in experiment [5] it was 0.541; in [6], 0.541. Also, the composite z-score in [8] is 0.273; in [9], 0.235; in [11] it was 0.152; in experiment [16] it was -0.149; in experiment [17], -0.0471; in experiment [18] it was 0.77. Also, the composite z-score amounted to 0.702 in experiment [19] and 0.919 in experiment [20]. Also, the z-score in experiment [7] was 1.12; in experiment [10], -0.402 (inactive); in experiment [12] it was 0.425 (inactive); in experiment [13], -0.332 (inactive); in experiment [14], -0.256 (inactive); in [15], -0.995 (inactive).
On to `CN(C)CCCCNC(=O)[C@H]1C[C@H]2C(=O)NCC(=O)N2[C@H]1c1cccc(OCCO)c1`, for which the composite z-score in experiment [1] is 0.465; in experiment [2], -0.74; in [3] it was -0.539; in [4] it was -1.59; in experiment [5] it was 0.991; in [6], 0.817. The composite z-score in experiment [8] was 0.748; in experiment [9], 0.169; in [11], 0.133; in experiment [16], -1.04; in [17], -0.202; in experiment [18] it was 0.0774. Further, the composite z-score in [19] is -0.0032; in experiment [20], 2.19. In addition, the z-score in experiment [7] is 0.411; in [10] it was 1.59 (inactive); in experiment [12] it was 0.344 (inactive); in experiment [13], -0.254 (inactive); in experiment [14] it was -0.398 (inactive); in experiment [15], 0.586 (inactive).
`C[C@H]1C2[C@H](Cc3ccccc3)NC(=O)[C@]23C(=O)NCC(=O)N2CCC[C@H]2C(=O)NC/C=C\C/C=C/C3[C@@H]2O[C@]12C` (stereo not given in full): the composite z-score is -0.151 in [1]; -0.0402 in experiment [2]; -0.258 in [3]; -0.454 in [4]; 0.278 in experiment [5]; 1.1 in [6]. The composite z-score in experiment [8] was 0.0393; in [9], -0.121; in [11], 0.0076; in experiment [16] it was -0.744; in experiment [17], -0.018; in experiment [18], -0.266. In addition, the values for the composite z-score in experiment [19] and in experiment [20] were -0.618 and 1.2, respectively. In addition, the z-score in experiment [7] was 0.546; in experiment [10], -1.25 (inactive); in [12], 0.493 (inactive); in experiment [13] it was 0.716 (inactive); in experiment [14] it was 0.495 (inactive); in experiment [15], -0.294 (inactive).
